Experimental data from PubChem BioAssay (EPA / NIEHS).
Records with an inconclusive call do not appear. Activity calls are given as the source filed them. The calls were made as follows, unless noted: active = hit-call score of the fitted dose curve at least 0.9, where 1 is the maximum; inconclusive = response in the unintended direction; inactive = score below 0.9.

Key:
[1] = ATG_TGFb_CIS: Attagene CIS-FACTORIAL HepG2 Assay for human Transforming Growth Factor (TGF) (AID 2282967; active = hit-call score of the fitted dose curve at least 0.9, where 1 is the maximum; inactive = score below 0.9); details: HepG2 Attagene CIS TGFb reporter, mRNA transcription; actives raise or lower the signal
Method in brief: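 Bidirectional fitting relative to DMSO gave the endpoint. Underlying data: reporter mRNA from HepG2 cells carrying transiently transfected cis-regulated reporter constructs, harvested 24 h after dosing and analyzed by RT-PCR and capillary electrophoresis.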

[2] = ATG_VDRE_CIS: Attagene CIS-FACTORIAL HepG2 Assay for human Vitamin D Receptor Element (VDRE) (AID 2282968; active = hit-call score of the fitted dose curve at least 0.9, where 1 is the maximum; inactive = score below 0.9); details: HepG2 VDRE cis-reporter transcription, actives raise or lower the signal
Method in brief: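 Cell-based multiplexed reporter format in human liver HepG2 cells, 24 h post-dose. Fluorescence from capillary electrophoresis of reporter cDNA gives the signal, with DMSO as negative control and baseline.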

[3] = biological target: Estrogen receptor (Homo sapiens) (UniProt P03372); assay: ATG_ERa_TRANS: Attagene TRANS-FACTORIAL HepG2 Assay for human Estrogen Receptor alpha (ERa) (AID 2282970); details: HepG2 Attagene TRANS ERa GAL4 reporter, mRNA
Estrogen receptor (Homo sapiens), sequence (P03372 whole entry, looked up, the tested form may be a part): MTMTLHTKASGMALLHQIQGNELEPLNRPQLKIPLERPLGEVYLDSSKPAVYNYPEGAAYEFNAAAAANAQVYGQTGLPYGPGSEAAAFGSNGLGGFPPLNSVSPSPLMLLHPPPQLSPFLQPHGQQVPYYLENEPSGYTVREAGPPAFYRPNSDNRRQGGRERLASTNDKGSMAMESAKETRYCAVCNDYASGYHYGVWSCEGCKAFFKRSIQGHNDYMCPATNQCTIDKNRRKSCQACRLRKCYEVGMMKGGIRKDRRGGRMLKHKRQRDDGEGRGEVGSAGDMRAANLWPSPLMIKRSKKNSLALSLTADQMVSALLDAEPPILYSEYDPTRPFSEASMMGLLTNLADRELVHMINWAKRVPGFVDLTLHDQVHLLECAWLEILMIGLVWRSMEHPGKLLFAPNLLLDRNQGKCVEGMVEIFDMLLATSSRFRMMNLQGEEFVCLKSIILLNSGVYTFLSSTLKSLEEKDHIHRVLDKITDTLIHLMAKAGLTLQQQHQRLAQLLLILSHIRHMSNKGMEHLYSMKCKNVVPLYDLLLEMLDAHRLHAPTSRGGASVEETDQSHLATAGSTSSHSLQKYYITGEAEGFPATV
Method in brief: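 Human liver HepG2, transient transfection of multiple GAL4-UAS reporter units; TRANS format (exogenous NR-Gal4 chimera). 24 h dosing. Readout: reporter mRNA, RT-PCR, 6-FAM primer extension, HpaI digest, capillary electrophoresis. Positive direction vs DMSO.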

[4] = biological target: X-box-binding protein 1 (Homo sapiens) (UniProt P17861); assay: ATG_Xbp1_CIS: Attagene CIS-FACTORIAL HepG2 Assay for human X-box Binding Protein 1 (XBP1) (AID 2282972; active = hit-call score of the fitted dose curve at least 0.9, where 1 is the maximum; inactive = score below 0.9); details: HepG2 XBP1 cis-element reporter, Attagene multiplex; actives raise or lower the signal
X-box-binding protein 1 (Homo sapiens), sequence (P17861 whole entry, looked up): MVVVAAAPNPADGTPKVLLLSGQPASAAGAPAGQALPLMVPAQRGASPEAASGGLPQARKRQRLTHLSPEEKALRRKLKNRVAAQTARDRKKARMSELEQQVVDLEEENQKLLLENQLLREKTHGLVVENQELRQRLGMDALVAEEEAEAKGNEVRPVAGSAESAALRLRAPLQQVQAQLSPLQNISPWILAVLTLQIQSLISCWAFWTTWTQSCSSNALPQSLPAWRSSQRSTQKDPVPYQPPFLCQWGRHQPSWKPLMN
Method in brief: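 After a 24-hour chemical exposure of HepG2 cells carrying cis-regulated reporters, reporter mRNA levels are assessed. Quantification uses RT-PCR, 6-FAM labelling and capillary electrophoresis. Gain- or loss-of-signal is fitted against DMSO.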

[5] = biological target: Glucocorticoid receptor (Homo sapiens) (UniProt P04150); assay: ATG_GR_TRANS: Attagene TRANS-FACTORIAL HepG2 Assay for human Glucocorticoid Receptor (GR) (AID 2282978); details: HepG2 Attagene TRANS GR reporter, mRNA transcription;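 also: activators score as hits since higher reporter transcript over DMSO is fitted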
Glucocorticoid receptor (Homo sapiens), sequence (P04150 whole entry, looked up, the tested form may be a part): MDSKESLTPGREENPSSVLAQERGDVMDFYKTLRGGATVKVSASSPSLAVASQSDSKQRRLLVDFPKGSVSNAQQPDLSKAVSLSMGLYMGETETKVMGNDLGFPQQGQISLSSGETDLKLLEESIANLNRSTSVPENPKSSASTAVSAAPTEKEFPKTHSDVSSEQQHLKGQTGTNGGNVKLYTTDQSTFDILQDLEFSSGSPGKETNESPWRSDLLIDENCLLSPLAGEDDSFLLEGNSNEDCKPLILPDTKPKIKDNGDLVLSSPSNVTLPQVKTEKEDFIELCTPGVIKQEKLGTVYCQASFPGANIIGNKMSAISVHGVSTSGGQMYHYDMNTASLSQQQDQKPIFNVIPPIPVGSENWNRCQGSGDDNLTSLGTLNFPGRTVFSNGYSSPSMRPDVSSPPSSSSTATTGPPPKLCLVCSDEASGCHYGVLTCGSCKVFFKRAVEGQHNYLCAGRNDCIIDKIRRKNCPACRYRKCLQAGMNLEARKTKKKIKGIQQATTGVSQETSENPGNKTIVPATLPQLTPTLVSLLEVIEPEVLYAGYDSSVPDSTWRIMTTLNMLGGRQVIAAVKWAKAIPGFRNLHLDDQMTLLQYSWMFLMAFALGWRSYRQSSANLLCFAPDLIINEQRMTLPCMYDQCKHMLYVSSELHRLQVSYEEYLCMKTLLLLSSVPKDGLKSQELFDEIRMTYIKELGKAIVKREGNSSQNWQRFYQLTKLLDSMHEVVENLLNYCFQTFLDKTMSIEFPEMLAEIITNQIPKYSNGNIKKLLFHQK
Method in brief: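 Transient MRTU transfection of HepG2 (GAL4-UAS reporters, exogenous NR-GAL4 chimeras), 24 h dosing. Readout: reporter transcript via RT-PCR + capillary electrophoresis fluorescence. Positive direction vs DMSO baseline.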

[6] = biological target: Oxysterols receptor LXR-alpha (Homo sapiens) (UniProt Q13133); assay: ATG_LXRa_TRANS: Attagene TRANS-FACTORIAL HepG2 Assay for human Liver X Receptor alpha (LXRa) (AID 2282980); details: HepG2 Attagene TRANS reporter, LXRa transactivation
Method in brief: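 Transfect HepG2 with GAL4-UAS multiplex reporter constructs (TRANS format, chimeric receptor-GAL4); treat 24 h; extract RNA, reverse-transcribe, PCR-amplify, FAM-label, HpaI-digest; resolve fragments by capillary electrophoresis. Upward response vs DMSO.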

[7] = biological target: Oxysterols receptor LXR-beta (Homo sapiens) (UniProt P55055); assay: ATG_LXRb_TRANS: Attagene TRANS-FACTORIAL HepG2 Assay for human Liver X Receptor beta (LXRb) (AID 2282981); details: HepG2 Attagene TRANS GAL4-LXRb reporter, mRNA
Method in brief: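 Gain-of-signal mRNA reporter endpoint, DMSO as negative control. Transiently transfected HepG2 cells carrying the NR-Gal4 chimera and GAL4-UAS reporter units were treated 24 h; transcripts quantified by RT-PCR and capillary electrophoresis fluorescence.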

[8] = biological target: Hepatocyte nuclear factor 4-alpha (Homo sapiens) (UniProt P41235); assay: ATG_HNF4a_TRANS: Attagene TRANS-FACTORIAL HepG2 Assay for human Hepatocyte Nuclear Factor 4 alpha (HNF4a) (AID 2282982); details: HepG2 HNF4a transactivation reporter, mRNA readout
Hepatocyte nuclear factor 4-alpha (Homo sapiens), sequence (P41235 whole entry, looked up, the tested form may be a part): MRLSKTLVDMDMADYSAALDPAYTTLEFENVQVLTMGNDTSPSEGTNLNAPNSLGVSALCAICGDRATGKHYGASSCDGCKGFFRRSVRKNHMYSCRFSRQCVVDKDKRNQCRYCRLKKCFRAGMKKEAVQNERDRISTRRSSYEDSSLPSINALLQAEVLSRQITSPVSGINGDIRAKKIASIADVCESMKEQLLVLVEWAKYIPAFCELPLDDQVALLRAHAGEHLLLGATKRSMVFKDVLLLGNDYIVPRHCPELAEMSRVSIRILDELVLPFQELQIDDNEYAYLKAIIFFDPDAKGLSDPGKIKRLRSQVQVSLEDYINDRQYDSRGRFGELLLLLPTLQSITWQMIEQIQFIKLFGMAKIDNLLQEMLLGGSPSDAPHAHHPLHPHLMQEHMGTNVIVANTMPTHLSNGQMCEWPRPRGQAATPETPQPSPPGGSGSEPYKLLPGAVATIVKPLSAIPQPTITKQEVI
Method in brief: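 Gain-of-signal mRNA induction, relative to DMSO vehicle, was read after 24 h compound treatment of HepG2 cells bearing transfected GAL4-UAS reporters. Detection used RT-PCR, 6-FAM primer extension and capillary electrophoresis.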

[9] = ATG_M_06_TRANS: Attagene TRANS-FACTORIAL HepG2 Assay for M06 Transcription Factor (Internal Marker) (AID 2282983); details: HepG2 Attagene TRANS M06 internal marker reporter
Method in brief: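 Transfect HepG2 with MRTUs → dose compounds 24 h → isolate RNA, oligo(dT) RT → PCR with reporter primers → 6-FAM primer extension → HpaI digest → CE fragment analysis. Positive direction vs DMSO.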

[10] = ATG_M_32_TRANS: Attagene TRANS-FACTORIAL HepG2 Assay for M32 Transcription Factor (Internal Marker) (AID 2282984); details: HepG2 Attagene TRANS M32 internal marker reporter;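 also: transcript level of a background control reporter unit measured by RT-PCR and capillary electrophoresis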
Method in brief: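 Capillary electrophoresis of 6-FAM-labelled reporter fragments gives the signal; data fitted for gain over DMSO negative control. Source: HepG2 cells bearing transient multiple reporter transcription units, 24 h exposure.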

[11] = biological target: Nuclear receptor subfamily 4 group A member 2 (Homo sapiens) (UniProt P43354); assay: ATG_NURR1_TRANS: Attagene TRANS-FACTORIAL HepG2 Assay for human Nuclear Receptor Related Protein 1 (NURR1) (AID 2282985); details: HepG2 Attagene TRANS reporter, mRNA readout
Nuclear receptor subfamily 4 group A member 2 (Homo sapiens), sequence (P43354 whole entry, looked up): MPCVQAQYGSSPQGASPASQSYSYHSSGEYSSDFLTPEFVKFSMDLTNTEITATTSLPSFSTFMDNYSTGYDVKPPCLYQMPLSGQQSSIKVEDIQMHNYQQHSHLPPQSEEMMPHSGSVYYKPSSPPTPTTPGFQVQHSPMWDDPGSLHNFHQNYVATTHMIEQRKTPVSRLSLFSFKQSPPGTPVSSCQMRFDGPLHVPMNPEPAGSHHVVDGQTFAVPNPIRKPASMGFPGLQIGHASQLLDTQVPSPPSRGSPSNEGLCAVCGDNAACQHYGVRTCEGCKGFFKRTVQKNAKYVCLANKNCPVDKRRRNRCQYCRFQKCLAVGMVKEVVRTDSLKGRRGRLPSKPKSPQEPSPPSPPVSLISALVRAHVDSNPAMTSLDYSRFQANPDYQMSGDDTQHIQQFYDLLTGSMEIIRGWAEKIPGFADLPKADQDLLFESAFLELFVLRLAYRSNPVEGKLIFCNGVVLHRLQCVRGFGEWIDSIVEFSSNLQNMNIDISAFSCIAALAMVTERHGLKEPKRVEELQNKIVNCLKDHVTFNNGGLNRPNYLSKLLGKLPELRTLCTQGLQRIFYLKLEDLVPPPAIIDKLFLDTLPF
Method in brief: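 HepG2 / transient MRTU transfection / 24 h compound exposure / RT-PCR + CE fluorescence of reporter mRNA / gain-of-signal vs DMSO.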

[12] = biological target: Nuclear respiratory factor 1 (Homo sapiens) (UniProt Q16656); assay: ATG_NRF1_CIS: Attagene CIS-FACTORIAL HepG2 Assay for human Nuclear Respiratory Factor 1 (NRF1) Orphan Gene (AID 2282987; active = hit-call score of the fitted dose curve at least 0.9, where 1 is the maximum; inactive = score below 0.9); details: HepG2 NRF1 cis-element reporter, Attagene multiplex; actives raise or lower the signal
Nuclear respiratory factor 1 (Homo sapiens), sequence (Q16656 whole entry, looked up): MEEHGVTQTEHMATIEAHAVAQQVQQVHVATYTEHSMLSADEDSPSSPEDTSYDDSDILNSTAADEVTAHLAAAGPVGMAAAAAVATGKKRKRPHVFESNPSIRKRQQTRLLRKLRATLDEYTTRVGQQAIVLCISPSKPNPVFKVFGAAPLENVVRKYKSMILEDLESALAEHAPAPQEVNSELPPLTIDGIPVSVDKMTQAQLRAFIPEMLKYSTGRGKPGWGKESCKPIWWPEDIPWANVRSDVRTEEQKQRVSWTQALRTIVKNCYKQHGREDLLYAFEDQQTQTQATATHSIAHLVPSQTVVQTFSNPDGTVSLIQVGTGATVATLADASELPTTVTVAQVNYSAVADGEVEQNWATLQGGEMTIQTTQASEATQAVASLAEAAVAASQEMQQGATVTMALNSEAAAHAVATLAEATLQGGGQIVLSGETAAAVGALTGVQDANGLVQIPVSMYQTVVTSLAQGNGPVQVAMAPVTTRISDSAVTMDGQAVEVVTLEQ
Method in brief: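 Endogenous NRF1-driven reporter transcription measured in transiently transfected human HepG2 liver cells. Readout: reporter mRNA by RT-PCR and capillary electrophoresis with fluorescence detection, 24 h post-dosing. Gain or loss of signal fitted relative to DMSO baseline.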

[13] = biological target: Steroid hormone receptor ERR1 (Homo sapiens) (UniProt P11474); assay: ATG_ERRa_TRANS: Attagene TRANS-FACTORIAL HepG2 Assay for human Estrogen-Related Receptor alpha (ERRa) (AID 2282971); details: HepG2 Attagene TRANS reporter, ERRa transactivation
Steroid hormone receptor ERR1 (Homo sapiens), sequence (P11474 whole entry, looked up, the tested form may be a part): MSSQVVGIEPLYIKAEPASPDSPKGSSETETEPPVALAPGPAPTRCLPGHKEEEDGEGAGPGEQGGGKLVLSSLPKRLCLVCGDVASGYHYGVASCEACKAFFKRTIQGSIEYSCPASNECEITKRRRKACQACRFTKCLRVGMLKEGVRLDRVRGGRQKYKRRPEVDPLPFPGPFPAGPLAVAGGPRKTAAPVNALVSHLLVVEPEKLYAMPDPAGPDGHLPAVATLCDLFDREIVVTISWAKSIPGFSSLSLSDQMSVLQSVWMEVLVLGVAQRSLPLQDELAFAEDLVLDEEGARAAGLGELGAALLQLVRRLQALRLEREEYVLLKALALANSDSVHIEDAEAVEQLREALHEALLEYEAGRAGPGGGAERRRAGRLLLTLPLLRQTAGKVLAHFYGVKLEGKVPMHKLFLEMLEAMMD
Method in brief: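 Reporter transcript induction was quantified by RT-PCR and capillary electrophoresis of FAM-labelled, HpaI-cut products after 24 h treatment of HepG2 cells carrying transiently transfected GAL4-UAS reporter units and an exogenous ERRa-Gal4 fusion; activity scored as increase over DMSO.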

[14] = biological target: Androgen receptor (Homo sapiens) (UniProt P10275); assay: ATG_AR_TRANS: Attagene TRANS-FACTORIAL HepG2 Assay for human Androgen Receptor (AR) (AID 2282973); details: HepG2 Attagene TRANS-FACTORIAL AR reporter transcription
Method in brief: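 Steps: transfect HepG2 with multiple GAL4-UAS reporter transcription units (TRANS format, exogenous NR-Gal4 protein); dose 24 h; isolate RNA, reverse-transcribe, PCR-amplify, FAM-label, HpaI-digest; resolve by capillary electrophoresis. Positive direction vs DMSO.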

[15] = ATG_M_19_TRANS: Attagene TRANS-FACTORIAL HepG2 Assay for M19 Transcription Factor (Internal Marker) (AID 2282974); details: HepG2 Attagene TRANS-FACTORIAL M19 internal marker reporter
Method in brief: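 24 h chemical exposure of transiently transfected HepG2 (MRTU library). RNA → oligo(dT) RT → PCR → 6-FAM labelling → HpaI cut → CE fluorescence. Positive-direction fit vs DMSO baseline; background internal-marker readout.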

[16] = biological target: Bile acid receptor (Homo sapiens) (UniProt Q96RI1); assay: ATG_FXR_TRANS: Attagene TRANS-FACTORIAL HepG2 Assay for Farnesoid X Receptor (FXR) (AID 2282979); details: HepG2 Attagene TRANS FXR-GAL4 reporter transcription;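 also: hits raise reporter mRNA above DMSO so AC50 marks FXR activation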
Bile acid receptor (Homo sapiens), sequence (Q96RI1 whole entry, looked up, the tested form may be a part): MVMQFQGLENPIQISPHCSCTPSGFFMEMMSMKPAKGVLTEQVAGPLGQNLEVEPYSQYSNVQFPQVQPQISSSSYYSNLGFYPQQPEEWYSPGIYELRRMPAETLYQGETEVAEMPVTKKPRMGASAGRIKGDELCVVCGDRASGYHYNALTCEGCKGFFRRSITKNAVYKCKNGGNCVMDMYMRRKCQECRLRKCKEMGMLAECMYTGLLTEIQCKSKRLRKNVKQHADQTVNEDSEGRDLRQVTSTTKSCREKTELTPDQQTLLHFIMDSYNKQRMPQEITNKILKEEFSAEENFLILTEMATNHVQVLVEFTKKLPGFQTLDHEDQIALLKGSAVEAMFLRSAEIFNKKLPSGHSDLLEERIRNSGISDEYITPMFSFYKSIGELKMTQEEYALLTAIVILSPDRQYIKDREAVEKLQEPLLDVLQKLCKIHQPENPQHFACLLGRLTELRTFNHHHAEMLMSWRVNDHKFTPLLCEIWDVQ
Method in brief: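 Transient transfection of HepG2 with multiplexed GAL4-UAS reporter units; exogenous FXR-GAL4 chimera. Dose 24 h → TriZol RNA → oligo(dT) RT → PCR, 6-FAM primer extension, HpaI cut → CE. Gain vs DMSO.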

[17] = biological target: Transcriptional activator Myb (Homo sapiens) (UniProt P10242); assay: ATG_Myb_CIS: Attagene CIS-FACTORIAL HepG2 Assay for human Myeloblastosis (Myb) Proto-Oncogene Transcription Factor (AID 2282986; active = hit-call score of the fitted dose curve at least 0.9, where 1 is the maximum; inactive = score below 0.9); details: HepG2 Attagene CIS-FACTORIAL Myb reporter transcription; actives raise or lower the signal
Transcriptional activator Myb (Homo sapiens), sequence (P10242 whole entry, looked up): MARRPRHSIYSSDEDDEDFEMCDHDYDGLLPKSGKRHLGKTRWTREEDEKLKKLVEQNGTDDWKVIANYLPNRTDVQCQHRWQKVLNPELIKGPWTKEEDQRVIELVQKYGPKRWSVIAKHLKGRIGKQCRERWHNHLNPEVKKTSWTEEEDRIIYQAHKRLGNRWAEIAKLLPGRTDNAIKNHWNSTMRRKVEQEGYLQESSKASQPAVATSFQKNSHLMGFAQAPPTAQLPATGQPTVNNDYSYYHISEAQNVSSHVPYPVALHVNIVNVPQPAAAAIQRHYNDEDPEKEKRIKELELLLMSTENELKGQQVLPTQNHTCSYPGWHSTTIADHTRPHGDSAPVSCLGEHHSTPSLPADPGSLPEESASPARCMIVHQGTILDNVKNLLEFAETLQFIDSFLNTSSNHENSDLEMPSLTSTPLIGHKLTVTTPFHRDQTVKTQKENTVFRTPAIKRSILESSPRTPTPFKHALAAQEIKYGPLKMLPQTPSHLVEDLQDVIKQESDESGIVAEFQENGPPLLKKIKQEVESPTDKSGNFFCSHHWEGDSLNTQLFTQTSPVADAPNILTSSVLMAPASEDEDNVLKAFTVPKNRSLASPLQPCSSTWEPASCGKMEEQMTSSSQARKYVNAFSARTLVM
Method in brief: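 HepG2, transient MRTU transfection (cis-element promoters, endogenous TF activity), 24 h compound exposure. Readout: reporter mRNA via RT-PCR, 6-FAM labeling, HpaI digest, capillary electrophoresis. Gain/loss fit vs DMSO.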

[18] = ATG_GAL4_TRANS: Attagene TRANS-FACTORIAL HepG2 Assay for GAL4 (Internal Marker) (AID 2282976); details: HepG2 Attagene TRANS GAL4 internal marker reporter
Method in brief: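 First, HepG2 cells were transfected with reporter units under GAL4-UAS control. Next, they were treated with chemical for 24 h. Finally, RNA was reverse-transcribed, PCR-amplified, FAM-labelled and resolved by capillary electrophoresis, with induction scored against DMSO.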

Measured: AC50

COc1ccccc1OC
inactive: [1] | [2] | [3] | [4] | [5] | [6] | [7] | [8] | [9] | [10] | [11] | [12]

Cl/C=C\C[N+]12CN3CN(CN(C3)C1)C2
inactive: [1] | [2] | [13] | [4] | [14] | [15] | [16] | [7] | [8] | [10] | [11] | [17] | [12]

COP(=S)(OC)Oc1ccc(S(=O)(=O)N(C)C)cc1
active: [2] 38.8 µM
inactive: [1] | [3] | [13] | [4] | [14] | [15] | [6] | [7] | [8] | [9] | [17] | [12]

O=C(NCO)NCO
inactive: [1] | [2] | [3] | [4] | [18] | [7] | [8] | [9] | [17] | [12]

Oc1c(I)cc(I)cc1I
inactive: [1] | [3] | [14] | [15] | [18] | [5] | [8] | [9] | [10] | [17] | [12]
active: [2] 19 µM | [4] 33.6 µM | [16] 100 µM | [11] 100 µM

O=P(O)(O)CN(CP(=O)(O)O)CP(=O)(O)O
inactive: [1] | [2] | [3] | [4] | [15] | [18] | [5] | [7] | [8] | [10] | [11] | [12]

NNC(=S)NN
inactive: [1] | [2] | [3] | [13] | [4] | [15] | [18] | [7] | [9] | [10] | [17] | [12]

O=C(CCl)CCl
active: [2] 45.4 µM | [4] 48.1 µM | [12] 56 µM
inactive: [1] | [3] | [9] | [11] | [17]

Nc1ncc([N+](=O)[O-])s1
inactive: [1] | [2] | [3] | [4] | [15] | [18] | [5] | [7] | [9] | [11] | [17] | [12]

O=C1C(Cl)=C(Cl)C(=O)c2ccccc21
inactive: [1] | [2] | [3] | [13] | [4] | [15] | [18] | [5] | [6] | [9] | [10] | [11] | [17] | [12]

Clc1ccc(C2(Cn3cncn3)CC(Br)CO2)c(Cl)c1 (centres undefined)
inactive: [1] | [4] | [5] | [16] | [7] | [8] | [9] | [10] | [11] | [17]
active: [2] 6.89 µM | [3] 6.86 µM | [12] 47 µM
